For experiment [1], the target named is Acetylcholinesterase (Homo sapiens) (UniProt P22303). As to the kind of experiment: Acetylcholinesterase (AChE) small molecule antagonists: enzyme-based qHTS assay (AID 1347397; calls by dose curve; also: nearly all actives have a fitted effect of over 55% in size). The conditions noted are these: Potency: AChE enzyme activity inhibition; outcome: AChE enzyme activity inhibition. A digest of the protocol:
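rhAChE 50 mU/mL (dispensed) + cpd or DMSO, 30 min RT; add DTNB/acetylthiocholine cocktail, 10 min RT; colorimetric thiocholine readout. qHTS, 1536-well format.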

For experiment [2] the target is unchanged. As to the kind of experiment: Acetylcholinesterase (AChE) small molecule antagonists: fluorescence cell-based qHTS assay (AID 1347398; calls by dose curve; also: nearly all actives have a fitted effect of over 50% in size). The conditions noted are these: Potency: AChE activity; outcome: AChE activity. A digest of the protocol:
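Read-out is Thiolite Green fluorescence at Ex/Em = 490/520 nm, formed by reaction with thiocholine released when cellular AChE in SH-SY5Y cells hydrolyzes acetylthiocholine. Compounds were preincubated 30 min at 37 C before substrate.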

For experiment [3] the target is unchanged. As to the kind of experiment: Acetylcholinesterase (AChE) small molecule antagonists: enzyme-based qHTS assay with human liver microsomes (AID 1347399; calls by dose curve; also: nearly all actives have a fitted effect of over 60% in size). The conditions noted are these: Potency: qHTS inhibition; outcome: qHTS inhibition. A digest of the protocol:
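Recombinant human AChE (50 mU/mL in the enzyme mix) and human liver microsomes (0.25 mg/mL final) were preincubated with compound and NADPH (0.25 mg/mL final) for 30 min at 37 C. Acetylthiocholine/DTNB was then added; thiocholine was read colorimetrically after 10 min at room temperature.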

Experiment [4] is described as follows: qHTS assay for small molecule agonists of the p53 signaling pathway (AID 651631; calls by dose curve; also: potency is read from the fitted curve at half-maximal effect; nearly all actives have a fitted effect of over 15% in size). In short, it runs like this:
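We treat p53RE-bla HCT-116 cells with compounds for 16 h at 37 °C, add LiveBLAzer B/G FRET substrate for 2 h at room temperature, and measure fluorescence intensity.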

The nature of experiment [5]: qHTS assay for small molecules that induce genotoxicity in human embryonic kidney cells expressing luciferase-tagged ATAD5 (AID 651632). Also: potency is read from the fitted curve at half-maximal effect; nearly all actives have a fitted effect of over 15% in size. In short, it runs like this:
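HEK293T cells carrying a luciferase reporter tagged to ATAD5 were exposed to compound or DMSO vehicle for 16 hr at 37C, 5% CO2. Amplite was added, and after 30 min at room temperature luciferase activity was read as a marker of ATAD5 induction.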

The nature of experiment [6]: qHTS assay for small molecule agonists of the p53 signaling pathway - cell viability (AID 651633; calls by dose curve;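 also: p53RE-bla HCT reporter cells with a stable beta-lactamase p53 reporter; series mostly up to about 83 µM; nearly all actives have a fitted effect of over 30% in size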). In short, it runs like this:
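Viability counter-read: CellTiter-Glo luminescence (30 min, room temperature) in the same p53RE-bla plates. These plates had been exposed to compounds for 16 h at 37 C.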

Experiment [7] is described as follows: qHTS assay for small molecules that induce genotoxicity in human embryonic kidney cells expressing luciferase-tagged ATAD5 - cell viability (AID 651634; calls by dose curve; also: potency is read from the fitted curve at half-maximal effect; nearly all actives have a fitted effect of over 25% in size). A digest of the protocol:
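HEK293T cells expressing luciferase-tagged ATAD5 were exposed to compound or DMSO for 15.5 hr at 37C, 5% CO2. Viability was then read as live-cell protease activity by CellTiter-Fluor fluorescence after 30 min at 37C.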

Experiment [8] can be described thus: qHTS assay for small molecule disruptors of the mitochondrial membrane potential - cell viability (AID 720634; calls by dose curve;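 also: human HepG2 liver cancer cells; series mostly up to about 83 µM; nearly all actives have a fitted effect of over 20% in size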). In short, it runs like this: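 HepG2 cells seeded overnight at 37 C, then exposed to compound or DMSO for 1 hr at 37 C, 5% CO2. m-MPI dye added, then CellTiter-Glo for 30 min at room temperature; viability read as ATP luminescence.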
A short description of experiment [9]: qHTS assay for small molecule disruptors of the mitochondrial membrane potential (AID 720635). Also: potency is read from the fitted curve at half-maximal effect. A digest of the protocol: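 Mitochondrial membrane potential tracked with Mito-MPS dye, red aggregates (ex 540/em 590 nm) against green monomers (ex 490/em 535 nm). Compound treatment 1 hr at 37C, dye 30 min in HepG2.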
Experiment [10] is described as follows: qHTS assay to test for compound auto fluorescence at 590 nm (red) in HepG2 cells (AID 720674). In short, it runs like this:
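Red autofluorescence (Ex/Em 540/590 nm, Rose Bengal sodium equivalents) was measured in HepG2 cells, 2,000 per well in MEM plus 10% FBS, plated overnight at 37 C. Readings were taken 1 hr after adding 23 nL compound or DMSO, at 37 C and 5% CO2.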

The nature of experiment [11]: qHTS assay to test for compound auto fluorescence at 535 nm (green) in HepG2 cells (AID 720675).
The nature of experiment [12]: qHTS assay to test for compound auto fluorescence at 460 nm (blue) in HEK293 cells (AID 720678). In short, it runs like this:
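HEK293 cells (2,000/well, medium with 10% dialyzed FBS) attached 4-5 hr, then exposed to compound overnight at 37C, 5% CO2. Blue fluorescence read at 405/460 nm, with triamterene as reference fluorophore.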

Experiment [13] can be described thus: qHTS assay to test for compound auto fluorescence at 590 nm (red) in HEK293 cells (AID 720679). In short, it runs like this: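 HEK293 cells (2,000/well, 10% dialyzed FBS) attached 4-5 hr, then dosed with compound or DMSO and incubated overnight at 37C, 5% CO2. Red fluorescence read at 540/590 nm, Rose Bengal sodium as reference fluorophore.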
The nature of experiment [14]: qHTS assay to test for compound auto fluorescence at 535 nm (green) in HEK293 cells (AID 720680).
Experiment [15] can be described thus: qHTS assay to test for compound auto fluorescence at 460 nm (blue) in HEK293 cell free culture (AID 720681). In short, it runs like this: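 Blue fluorescence (Ex 405/Em 460 nm, triamterene-equivalent) was read immediately after pin transfer of compound or DMSO into medium (DMEM, 10% FBS) without cells.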
A short description of experiment [16]: qHTS assay to test for compound auto fluorescence at 590 nm (red) in HEK293 cell free culture (AID 720683). In short, it runs like this:
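Red-channel autofluorescence of compounds in culture medium (DMEM, 10% FBS), no cells, measured at 540/590 nm. Rose Bengal sodium is the reference fluorophore for equivalence.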

Experiment [17] in a line: qHTS assay to test for compound auto fluorescence at 590 nm (red) in HepG2 cell free culture (AID 720684). In short, it runs like this: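 Steps: dispense MEM/10% FBS medium, no cells; pin compound or DMSO vehicle; read red channel, Ex/Em 540/590 nm. Output given as Rose Bengal sodium equivalents.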
The nature of experiment [18]: qHTS assay to test for compound auto fluorescence at 460 nm (blue) in HepG2 cell free culture (AID 720685). In short, it runs like this: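 Compound (23 nL) or DMSO pinned into cell-free MEM with 10% FBS; blue fluorescence read at 405/460 nm excitation/emission, expressed as auto-fluorescence equivalency to triamterene.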
Experiment [19] in a line: qHTS assay to test for compound auto fluorescence at 535 nm (green) in HepG2 cell free culture (AID 720686).
A short description of experiment [20]: qHTS assay to test for compound auto fluorescence at 460 nm (blue) in HepG2 cells (AID 720687). In short, it runs like this: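 Blue-channel autofluorescence (Ex/Em 405/460 nm, triamterene-equivalent) was measured after 1 hr compound exposure at 37 C, 5% CO2. Cells were HepG2, plated overnight at 37 C in MEM plus 10% FBS.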
The target in experiment [21] is Glucocorticoid receptor (Homo sapiens) (UniProt P04150). As to the kind of experiment: qHTS assay to identify small molecule agonists of the glucocorticoid receptor (GR) signaling pathway (AID 720691; active = well fitted activation curve with a large enough effect in the signal ratio in the repeat runs, not every such curve was filed as active; the % refers to the signal ratio). A digest of the protocol: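 GR-bla HeLa cells (beta-lactamase reporter under glucocorticoid response element) were plated 4 h at 37 C/5% CO2, given compounds in DMSO, and incubated 18 h at 37 C. LiveBLAzer B/G FRET substrate was added for 2 h at room temperature, then fluorescence intensity read.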

The nature of experiment [22]: qHTS assay to identify small molecule antagonists of the glucocorticoid receptor (GR) signaling pathway - cell viability counter screen (AID 720693). Also: nearly all actives have a fitted effect of over 55% in size.
The nature of experiment [23]: qHTS assay for identifying genotoxic compounds that show differential cytotoxicity against isogenic chicken DT40 cell lines with known DNA damage response pathways - wild type cell line (AID 743012). Also: potency is read from the fitted curve at half-maximal effect; nearly all actives have a fitted effect of over 60% in size. A digest of the protocol:
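Parental DNA repair-proficient DT40 cells, 300 per well, were pre-incubated ~0.5 h at 37 C/5% CO2, pin-dosed with compounds in DMSO, then incubated 40 h. Viability was read as CellTiter-Glo luminescence after 30 min at room temperature.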

A short description of experiment [24]: qHTS assay for identifying genotoxic compounds that show differential cytotoxicity against isogenic chicken DT40 cell lines with known DNA damage response pathways - Rev3 mutant cell line (AID 743014). Also: potency is read from the fitted curve at half-maximal effect; nearly all actives have a fitted effect of over 55% in size.
The nature of experiment [25]: qHTS assay for identifying genotoxic compounds that show differential cytotoxicity against isogenic chicken DT40 cell lines with known DNA damage response pathways - Rad54/Ku70 mutant cell line (AID 743015). Also: potency is read from the fitted curve at half-maximal effect; nearly all actives have a fitted effect of over 60% in size.
The nature of experiment [26]: qHTS assay to identify small molecule antagonists of the thyroid receptor (TR) signaling pathway - cell viability counter screen (AID 743064). Also: potency is read from the fitted curve at half-maximal effect; nearly all actives have a fitted effect of over 50% in size. In short, it runs like this: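 In rat pituitary GH3.TRE-Luc reporter cells co-exposed to compound and 1 nM T3 for 23.5 h, cytotoxicity was assessed with CellTiter-Fluor in the same wells, read by fluorescence.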
Experiment [27] in a line: qHTS assay to identify small molecule antagonists of the thyroid receptor (TR) signaling pathway (AID 743065). Also: potency is read from the fitted curve at half-maximal effect; nearly all actives have a fitted effect of over 55% in size. A digest of the protocol:
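Antagonism measured as loss of luciferase signal in GH3 cells stably carrying a TRE-luciferase reporter, co-treated with compound and T3 (1 nM final) for 23.5 h at 37 C. Viability was read in the same well by CellTiter-Fluor.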

Experiment [28] deals with Estrogen receptor (Homo sapiens) (UniProt P03372). As to the kind of experiment: qHTS assay to identify small molecule antagonists of the estrogen receptor alpha (ER-alpha) signaling pathway (AID 743069; active = well fitted curve in the direction sought with a large enough effect in the signal ratio in the repeat runs, not every such curve was filed as active; the % refers to the signal ratio). In short, it runs like this: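 ER-alpha-UAS-bla GripTite HEK293 line; 2% charcoal-stripped FBS overnight; plated, 4 hr 37C/5% CO2; cpd in DMSO + 17beta-estradiol, 18 hr 37C; LiveBLAzer B/G FRET substrate 2 hr RT; fluorescence intensity.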

Experiment [29] in a line: qHTS assay to identify small molecule antagonists of the estrogen receptor alpha (ER-alpha) signaling pathway - cell viability counter screen (AID 743074; calls by dose curve;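 also: HEK293 cells carrying ER-alpha-UAS-bla reporter stimulated with 17beta-estradiol; nearly all actives have a fitted effect of over 45% in size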).
The target in experiment [30] is Estrogen receptor (Homo sapiens) (UniProt P03372). As to the kind of experiment: qHTS assay to identify small molecule agonists of the estrogen receptor alpha (ER-alpha) signaling pathway using the BG1 cell line (AID 743079). Also: nearly all actives have a fitted effect of over 20% in size.
The target of another experiment is Aromatase (Homo sapiens) (UniProt P11511). As to the kind of experiment: qHTS assay to identify aromatase inhibitors (AID 743083).
The nature of experiment [31]: qHTS assay to identify aromatase inhibitors - cell viability counter screen (AID 743084).
A short description of experiment [32]: qHTS assay to identify small molecule that activate the aryl hydrocarbon receptor (AhR) signaling pathway - cell viability counter screen (AID 743086). Also: potency is read from the fitted curve at half-maximal effect; nearly all actives have a fitted effect of over 45% in size. In short, it runs like this:
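Cytotoxicity counter screen: CellTiter-Fluor signal (30 min, 37 C) in 4000 HepG2 cells/well carrying the DRE-luciferase reporter, following 24 h compound exposure at 37 C.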

Values without a mark were called inactive. Records with an inconclusive call do not appear. Activity calls are given as the source filed them. Unless noted, calls follow the shape of the dose curve; as a rule, active = well fitted curve in the direction sought with a large enough effect in the repeat runs; inconclusive = weak or mixed curves; inactive = no such curve, though single readings can be large; an effect the other way counts as inactive or inconclusive.

Chain of Acetylcholinesterase (Homo sapiens) (P22303 whole entry, looked up): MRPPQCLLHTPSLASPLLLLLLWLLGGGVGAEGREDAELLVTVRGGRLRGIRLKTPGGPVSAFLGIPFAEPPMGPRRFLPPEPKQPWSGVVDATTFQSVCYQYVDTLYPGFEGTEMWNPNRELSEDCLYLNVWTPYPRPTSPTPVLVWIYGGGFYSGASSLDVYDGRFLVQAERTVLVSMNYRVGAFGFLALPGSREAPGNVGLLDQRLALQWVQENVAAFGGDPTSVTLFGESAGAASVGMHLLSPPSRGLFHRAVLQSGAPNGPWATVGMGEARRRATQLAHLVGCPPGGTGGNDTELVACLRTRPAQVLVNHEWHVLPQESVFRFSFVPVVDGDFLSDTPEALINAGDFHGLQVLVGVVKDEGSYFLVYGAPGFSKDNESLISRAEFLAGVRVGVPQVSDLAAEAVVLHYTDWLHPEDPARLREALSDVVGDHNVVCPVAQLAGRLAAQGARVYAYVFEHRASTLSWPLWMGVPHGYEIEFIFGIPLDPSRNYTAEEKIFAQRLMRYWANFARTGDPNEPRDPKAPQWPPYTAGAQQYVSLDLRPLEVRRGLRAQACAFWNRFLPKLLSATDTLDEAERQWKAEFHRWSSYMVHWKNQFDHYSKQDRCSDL
Chain of Estrogen receptor (Homo sapiens) (P03372 whole entry, looked up): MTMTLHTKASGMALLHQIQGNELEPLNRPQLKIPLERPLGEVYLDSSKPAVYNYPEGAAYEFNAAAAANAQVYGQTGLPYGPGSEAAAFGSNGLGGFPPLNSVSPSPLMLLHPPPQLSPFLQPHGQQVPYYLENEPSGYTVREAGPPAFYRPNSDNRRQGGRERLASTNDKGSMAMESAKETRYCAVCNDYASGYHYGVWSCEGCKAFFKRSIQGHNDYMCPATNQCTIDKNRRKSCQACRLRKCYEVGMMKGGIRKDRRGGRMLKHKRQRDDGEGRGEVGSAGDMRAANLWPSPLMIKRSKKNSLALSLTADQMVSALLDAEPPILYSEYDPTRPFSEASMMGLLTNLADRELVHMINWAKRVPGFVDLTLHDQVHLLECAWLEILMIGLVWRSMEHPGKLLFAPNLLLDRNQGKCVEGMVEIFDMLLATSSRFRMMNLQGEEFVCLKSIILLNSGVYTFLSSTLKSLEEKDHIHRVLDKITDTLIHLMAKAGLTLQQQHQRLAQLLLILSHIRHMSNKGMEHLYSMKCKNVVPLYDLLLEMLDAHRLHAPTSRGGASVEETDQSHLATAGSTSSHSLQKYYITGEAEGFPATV
Chain of Aromatase (Homo sapiens) (P11511 whole entry, looked up): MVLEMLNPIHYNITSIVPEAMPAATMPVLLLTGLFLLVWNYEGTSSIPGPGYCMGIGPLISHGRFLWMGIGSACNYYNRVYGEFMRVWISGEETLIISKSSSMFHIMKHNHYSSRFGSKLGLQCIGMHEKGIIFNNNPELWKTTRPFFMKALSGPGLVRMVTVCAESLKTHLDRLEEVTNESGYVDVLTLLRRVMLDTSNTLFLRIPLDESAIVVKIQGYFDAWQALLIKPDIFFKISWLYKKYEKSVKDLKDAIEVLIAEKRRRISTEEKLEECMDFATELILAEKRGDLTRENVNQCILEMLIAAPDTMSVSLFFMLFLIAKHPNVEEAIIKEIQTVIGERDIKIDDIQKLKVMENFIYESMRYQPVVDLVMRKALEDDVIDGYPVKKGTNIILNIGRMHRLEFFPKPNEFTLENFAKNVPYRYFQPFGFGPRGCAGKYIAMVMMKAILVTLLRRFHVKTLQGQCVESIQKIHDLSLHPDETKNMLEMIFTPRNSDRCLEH
Chain of Glucocorticoid receptor (Homo sapiens) (P04150 whole entry, looked up): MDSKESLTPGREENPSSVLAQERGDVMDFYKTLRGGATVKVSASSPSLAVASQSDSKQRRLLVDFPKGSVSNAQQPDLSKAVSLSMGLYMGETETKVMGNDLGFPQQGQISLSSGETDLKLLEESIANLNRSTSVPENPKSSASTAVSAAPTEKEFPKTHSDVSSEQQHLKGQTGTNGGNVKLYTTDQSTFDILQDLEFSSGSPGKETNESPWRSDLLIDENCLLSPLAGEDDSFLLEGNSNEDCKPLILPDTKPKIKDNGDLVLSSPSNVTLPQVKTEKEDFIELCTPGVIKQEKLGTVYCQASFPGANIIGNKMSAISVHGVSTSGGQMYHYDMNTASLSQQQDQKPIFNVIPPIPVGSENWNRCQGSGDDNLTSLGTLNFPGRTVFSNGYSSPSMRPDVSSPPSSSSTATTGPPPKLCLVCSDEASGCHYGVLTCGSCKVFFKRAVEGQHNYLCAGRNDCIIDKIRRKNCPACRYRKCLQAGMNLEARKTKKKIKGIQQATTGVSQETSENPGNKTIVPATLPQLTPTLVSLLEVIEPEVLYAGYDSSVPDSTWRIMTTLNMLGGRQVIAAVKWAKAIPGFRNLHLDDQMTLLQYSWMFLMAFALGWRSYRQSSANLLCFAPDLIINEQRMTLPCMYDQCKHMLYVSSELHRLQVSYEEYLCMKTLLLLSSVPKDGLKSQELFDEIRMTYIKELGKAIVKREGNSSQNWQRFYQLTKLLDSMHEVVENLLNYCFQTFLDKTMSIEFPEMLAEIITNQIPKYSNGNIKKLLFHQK

Regarding `NC(=O)c1cnccn1`, the Potency entry in [1], in experiment [2] and in experiment [3] was “inactive” throughout.

In the case of `COc1cc([C@@H]2c3cc4c(cc3[C@@H](O)[C@H]3COC(=O)[C@H]23)OCO4)cc(OC)c1O`, the Potency in experiment [4] is 168 nM (active); in experiment [5], 1880 nM (active); in experiment [7], 298 nM (active); in experiment [9] it was 2110 nM (active); in [23], 237 nM (active); in experiment [24], 266 nM (active). For the same molecule, the Potency in [25] is 266 nM (active); in [26] it was 10600 nM (active); in experiment [27], 266 nM (active); in [32] it was 29800 nM (active). Further, the Potency result in experiment [6], in experiment [8], in experiment [11], in [12], in experiment [14] and in [15] was “inactive” in each case. The Potency entry in experiment [18], in [19], in [20], in experiment [21], in experiment [22] and in experiment [28] was “inactive” in each case. The Potency entry (in [29]; in [30]; with Aromatase (Homo sapiens); in [31]) was “inactive” in each case. Further, the call in experiment [10], in experiment [13], in experiment [16] and in experiment [17] was inactive.
